Compound activity as filed in PubChem.
IL-2 act: qHTS of IL-2 Activators. IL-2 activation reporter assay, cell-based qHTS; stimulated with anti-CD3/CD4/CD28 beads; in transgenic mouse T cells. activation, % (series mostly up to about 46 µM). actives 0.065% (n = 360,000). AID 652025, 2013; in the data active means activation above about 50%; inconclusive means mostly about 30% to 49%; further: 0% is about no effect
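Quantitative HTS in unstimulated transgenic mouse T cells, with memory T cells as non-tolerant control and PMA/ionomycin as tolerance-bypass control. Compound pretreatment lasted 60 minutes before 18 h bead stimulation; EGFP/DsRed fluorescence read.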
ELG1 DNA repair: qHTS screen for small molecules that inhibit ELG1-dependent DNA repair in human embryonic kidney (HEK293T) cells expressing luciferase-tagged ELG1. HEK293T ELG1-luciferase reporter, luminescence, 16 h; DNA damage induced by 5-fluorouridine. Potency, µM (titrated, usually from 46.1 µM), for the others: top-dose activity change, negative = inhibition, actives largely listed as inhibitors. actives 2.3% (n = 330,000); further: potency means the concentration at half of the fitted maximal effect; on the % scale 0 is the no-effect control and ±100 the full control effect; nearly all actives have a fitted effect of over 55% in size
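Quantitative HTS, concentration-response format. 2,000 cells/well co-treated with 5-fluorouridine and compound, 16 hr in 5% CO2 at 37 °C; ONE-Glo luminescence read after 30 min.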
BRCA1 expr act: qHTS Assay to Identify Small Molecule Activators of BRCA1 Expression; Potency, µM (highest dose often 46.1 µM), for the others: at the highest dose activation, usual class: activators; AID 624202, 2012; MCF7-BRCA1-FFLuc reporter, luminescence, 48 h; response scale: scaled: vehicle 0%, 10 µM genistein 100%; actives 1.1% (n = 380,000); further: potency means the concentration at half of the fitted maximal effect; nearly all actives have a fitted effect of over 80% in size
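Activators of BRCA1 expression were detected as increased firefly luciferase luminescence in engineered MCF7 cells after 48 h compound incubation. Signals were scaled to genistein 10 microM as full activation.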
Nrf2 activator: qHTS of Nrf2 Activators; AREc32 ARE-luciferase reporter (MCF7-derived line), luminescence, 24 h; Potency, µM (doses to about 46.1 µM), inactives show at the highest dose activation, usual class: activators; AID 624171, 2012; actives 0.31% (n = 410,000); further: potency means the concentration at half of the fitted maximal effect; % of control where 0% means no effect; nearly all actives have a fitted effect of over 65% in size
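Steps: seed AREc32_Fluc cells (1000/well, 5% FBS OPTI-MEM); incubate overnight at 37 deg C; add 23 nL compound; incubate 24 hr; add Steady-Glo; hold 30 min RT; read luminescence.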
* = called active by the depositor; ? = inconclusive; · = not tested or not shown; [ ] = another dose, or the depositor's remark. Rows were chosen to be rich in hits. Some 3.1% of all compounds tested hit in one or more screens of this group. Unless noted, the call rests on the fitted dose curve; in most records, active means well fitted curve in the direction sought with a large enough effect; inconclusive means small, poorly fitted or top-dose-only effect, or another doubt; inactive means no such curve, though single readings can be large; an effect the other way counts as inactive or inconclusive.

SMILES	IL-2 act	ELG1 DNA repair	BRCA1 expr act	Nrf2 activator
COc1cccc(/C=N/NC(=O)c2nc(-c3ccccc3)cc(-c3ccccc3)n2)c1	1	7.3µM*	6%	0%
CCc1ccc(CN(C)C(=O)c2cc(COc3cccc4cnccc34)on2)cc1	0	?	-34%	0%
COC(=O)c1ccc(C(=O)OC)c(NC(=O)COC(=O)c2ccc(OC)c(OC)c2OC)c1	1	5.8µM*	-26%	0%
Cc1ccsc1C1C=C(c2cccc(Br)c2)Nc2ncnn21 (stereo unspecified)	0	-10%	-30%	7.9µM*
COc1ccc(-c2nc3ccccn3c2NCc2ccc3c(c2)OCO3)cc1	-2	?	7.9µM*	0%
CCCn1c(SCc2nc(-c3cc(OC)ccc3OC)no2)nnc1-c1ccc(Cl)cc1	·	·	·	0%
CCc1nn(CC(=O)Nc2ccc(NC(C)=O)cc2)c(=O)c2cc3sccc3n12	·	·	·	-1%
CCOC(=O)c1ccc(NC(=O)CN(C)S(=O)(=O)c2ccc(OC)cc2)cc1	70*	-6%	4%	0%
CCn1c(SCC(=O)Nc2nccs2)nnc1-c1ccc(S(=O)(=O)N2CCCCCC2)cc1	-3	21µM*	-54%	0%
Nn1c(SCc2cccc(F)c2)nnc1-c1cccnc1	-1	?	0%	1%
Cc1ccc(-c2c[n+](Cc3ccc(Cl)c(Cl)c3)c3n2CCC3)cc1	-1	21µM*	-47%	3%
Cc1ccc(CNC(=O)Cc2c(C)c3c(cc(C)c4c(C)coc43)oc2=O)cc1	·	·	·	2%
COc1ccccc1NC(=O)c1cn(C)c(=O)c2cc(OC)c(OC)cc12	3	?	-5%	0%
CSc1ccc(CCNC(=O)c2nn(C)c3c2CS(=O)(=O)c2ccccc2-3)cc1	0	26µM*	-37%	0%
COC(=O)CCNC(=O)c1ccc2nc(Cc3ccc(OC)c(OC)c3)oc2c1	0	?	?	4%
CN(C)S(=O)(=O)Oc1ccc(C(=O)Nc2cccc(C(F)(F)F)c2)cc1	-1	21µM*	15%	0%
CCCNC(=O)c1ccc(N2CCC3(CC2)CC(c2ccccc2)=NO3)c(NC(=O)c2ccccc2)c1	-2	6.5µM*	-10%	0%
O=C(Nc1ccon1)c1sc2cc(F)ccc2c1Cl	-3	?	15%	12%
COc1ccc(S(=O)(=O)c2c(C(=O)c3ccc(C)c(C)c3)cnc3ccc(C)cc23)cc1	·	·	·	29%
CCOC(=O)N1CCc2c(sc3c2c(=O)n(CCc2ccccc2)c(=O)n3Cc2cc(C)ccc2C)C1	·	·	·	-1%
CCN(CC)S(=O)(=O)c1ccc(N2CCOCC2)c(NC(=O)c2sccc2C)c1	-1	18µM*	-7%	-1%
COC(=O)c1cccc(CN2C(=O)C(C)Sc3cc(Cl)ccc32)c1 (stereo unspecified)	-1	·	5µM*	3%[9.22 µM]
Cc1onc(-c2ccccc2)c1C(=O)c1c[nH]c(C(=O)NCc2ccccn2)c1	-1	16µM*	-20%	3%
Cc1ccc2cc(CCNC(=O)c3cccc([N+](=O)[O-])c3)c(=O)[nH]c2c1	1	?	-24%	-1%
COC(=O)c1ccc(C(=O)OC)c(NC(=O)N2CC3CCCN3c3ccccc32)c1 (stereo unspecified)	·	·	·	7%
SMILES	IL-2 act	ELG1 DNA repair	BRCA1 expr act	Nrf2 activator
CCc1ccc(NC(=O)C2CCN(c3ncnc4c3nc3n4CCCCC3)CC2)cc1	-4	2.6µM*	-19%	0%
Cc1ccc2c(c1)c1c(c(=O)n(-c3cccc(Cl)c3)c(=O)n1CC(=O)Nc1c(C)cccc1C)n2C	·	·	·	0%
Cc1cccc(OCC(=O)Nc2ccc3c(c2)nc(CCN2CCN(c4ccccn4)CC2)n3C)c1	-2	15µM*	-47%	0%
CNS(=O)(=O)c1cccc(C(=O)OCc2cc(=O)oc3c(C)c(O)ccc23)c1	0	23µM*	-30%	3%
O=C(N/N=C/c1cn[nH]c1-c1ccccc1)c1ccco1	-3	11%	-5%	8.9µM*
C/C(=N\NC(=O)c1cccc(C)c1O)c1ccc(NC(=O)Cc2ccccc2)cc1	-3	?	5µM*	0%
CCN(CC)CCN(Cc1cc2ccc(C)cc2[nH]c1=O)C(=S)Nc1ccccc1C(=O)OC	0	-1%	-26%	10%
COc1cccc(NC(=O)Nc2ccccc2Br)c1	-2	?	10µM*	4%
Nc1c(-c2ccc(F)c(F)c2)nc2ncccn12	0	·	·	·
CC(C)Oc1ccc(C(=O)N(Cc2ccco2)c2ccccn2)cc1	·	·	0%	4%
C/C(N)=C(/C#N)C(=O)CSc1nc2ccccc2c(=O)n1-c1ccc(C)c(Cl)c1	3	6.5µM*	-76%	0%
c1ccc(CNn2nnc3ccccc32)cc1	0	·	5µM*	1%
O=C(CCCn1c(=S)[nH]c2cc3c(cc2c1=O)OCO3)N1CCN(c2ncccn2)CC1	-1	15µM*	-10%	-1%
O=C(NNC(=S)NC(=O)c1ccco1)c1ccc(NC(=O)c2ccccc2)cc1	-1	15µM*	-24%	0%
C1=C(c2ccccc2)Nc2ncnn2C1c1ccccc1 (stereo unspecified)	0	·	-21%	7.1µM*
COCCCNC(=O)C1CCN(C(=O)c2cnn(-c3ccccc3)c2-n2cccc2)CC1	·	·	-6%	0%
Nc1c(Cl)cc(N=Nc2ccccc2)cc1Cl	1	·	-32%	6.3µM*
CCOc1ccc(C(=O)NCc2ccc3c(c2)CCN3C(=O)c2ccc(C)cc2)cc1OCC	·	·	·	5%
O=c1oc2c(CN3CCOCC3)c(O)ccc2c2c1CCCC2	0	-5%	11%	6%
CC(/C=N/NC(=O)CSc1ccccn1)=C\c1ccc(C(C)C)cc1	1	?	?	7%
Cc1ccc(N/N=C2\CS(=O)(=O)N(C)c3ccsc32)cc1	-1	?	3%	?
Nc1ccc(Sc2cnn(-c3ccccc3)c(=O)c2Cl)cc1	0	22%	-18%	16µM*
O=C(c1cc(-c2ccc(Cl)c(Cl)c2)on1)N1CCOCC1	1	?	1.3µM*	3%
COc1ccc2ccccc2c1CN1CCN(C(=O)c2ccccc2)CC1	-2	18µM*	-29%	3%
COCC(=O)N(C)C[C@@H]1Oc2cc(-c3ccc(F)cc3)ccc2S(=O)(=O)N([C@H](C)CO)C[C@H]1C	-2	·	-3%	0%
CCN(Cc1ccccc1)C(=O)c1nc(-c2cccc(F)c2)n2c1CCCCC2	·	·	·	1%
C=CCCC(=O)Nc1nc(C)c(-c2csc(Nc3cc(OC)ccc3OC)n2)s1	-1	7.3µM*	-47%	-2%
Cc1cccc(-c2nc3cc([N+](=O)[O-])ccc3o2)c1	-1	?	2.5µM*	10µM*
